The values below come from the supplement of paper PMC6555819.

The test system of the test is VDR homodimer (NR concentration 270 nM). The test is described as follows: PBM binding z-score (relative to random genomic background probes); higher = stronger binding; sequences stand for … in GC…GCGATTGACAGCGTAGAATGAAGG
In outline:
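For binding z-scores, the reference was random background probes on custom Agilent 4×180K protein-binding microarrays. These arrays were incubated 1 h with ligand-free nuclear receptor dimers in PBS pH 7.4, 2% milk, 0.02% Triton X-100, 1 mM DTT, 0.2 mg/mL BSA and 0.4 mg/ml salmon testes DNA. Fluorescence was scanned after antibody detection of each partner (one per run) and regression-normalized.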
Turning to CTATGTAGTTTAAGGGGGTCATTCAGTTTGAAAG, the PBM binding z-score amounted to 7.03.

Sequence GTACCAAGGTGAATAGGTCGTTGATGAGTAGGCG showed a PBM binding z-score of 0.496.

Consider ATGGAAAGGTCGTGAGGTGAGTATACAGAAAGGC, for which the PBM binding z-score came to 1.72.

With AGAATGAGGTTACCAGAGATCAGGGAAACGCTTG, the PBM binding z-score turned out to be 0.106.

The sequence CAAAGTAGGTCACGAAAGGTCAAAGTCGAATGAC showed a PBM binding z-score of 3.31.

In the case of TCGAGTAGGTTACGGGGGCCTTCAGGGATGAAGA, the PBM binding z-score was 0.302.

With CCGAGTAGGTTCCGAGGGGGCATTCAGTGCGAAT, the PBM binding z-score is 3.91.

In turn, AGAATGAGGTTAAGATTAGGGAAACAGAATACAT registered a PBM binding z-score of 0.435.

For the sequence ATATGTATGTTAGGGTCATTCAGAAAGTAGGGAA, the PBM binding z-score is 3.27.

In turn, ATATCTAGGTTAGGGTCATTCAGAAAGTAGGGAA gave a PBM binding z-score of 4.16.

CGAACTAGGTCACCAGGACAGTCAAGAGGTTGGA registered a PBM binding z-score of 0.612.

Sequence CAAACTAGGTCACGAAAGGTCAAAATCGAATGAC had a PBM binding z-score of 3.13.

In the case of AGTCAGAGTTCATCTAGGTAACGTAAGATATGCT, the PBM binding z-score is 7.13.

For the sequence CAAAATAGGTCAAGGTCAAAGTCGGTTTGTGCCA, the PBM binding z-score came out at 3.72.

In turn, TCGCGTAGGTTACGGGGGCATTCAGGGATGAAGA gave a PBM binding z-score of 2.44.

In the case of CCTGCTAGGTCTATGGTCAGCTAAAGCAGCTCGC, the PBM binding z-score is -0.594.

CCGAGTAGCTTACGAGGGGGCATTCAGTGCGAAT: the PBM binding z-score was 2.86.

With AGATTGAGGTTACCAAAGATCAGGGAAACGCTTG, the PBM binding z-score amounted to 0.381.

As for GGAACGAGCGCAAAGTTGATAGCATCTGTCGACG, the PBM binding z-score is -0.905.

For the sequence TCTAGTTGGTCAAAGGTCAAACACTCGAAATGCG, the PBM binding z-score came out at 3.12.

As to CTATGTAGGTTAAGGGGGTCGTTCAGTTTGAAAG, the PBM binding z-score amounted to 4.04.

Sequence TATACAGGATCAAAGGCCAGAGTACGAATGTCGA yielded a PBM binding z-score of 0.376.
